HEK cytotox – HEK 293 cell cytotoxicity. HEK 293 viability, ATP luminescence (CellTiter-Glo), 48-72 h. Potency, µM (series often up to 115 µM), most hits filed as inhibitors. 94,000 compounds, 6.6% hits. AID 1345083; note: nearly all actives have a fitted effect of over 60% in size
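CellTiter-Glo luminescence (cellular ATP) was read after 48 or 72 hr of compound exposure at 37 degree Celsius. Cells were HEK 293 plated at 250 cells/well.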
HEK293 viab – cell viability loss counter-screen | 150,000 compounds, 0.12% hits | HEK-293-SNCA-luc viability, GF-AFC fluorescence, 24 h | Potency, µM (series often up to 57.1 µM), hits mostly cytotoxic; note: nearly all actives have a fitted effect of over 30% in size
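Cytotoxicity counterscreen: after 24 h compound treatment of genome-edited SNCA-luciferase HEK-293 cells, live-cell protease substrate GF-AFC read by fluorescence after 30 min; activity scaled between DMSO (0%) and medium-only (-100%), curves Hill-fitted.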
NIH3T3 tox – cytotoxic compounds in NIH 3T3 cells | 94,000 compounds, 4.3% hits | NIH 3T3 viability, CellTiter-Glo ATP luminescence, 48-72 h | Potency, µM (titrated, usually from 96.7 µM), actives largely listed as inhibitors | AID 1345082; note: nearly all actives have a fitted effect of over 55% in size
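Mouse fibroblast NIH 3T3 cells, 400 per well, received compound via pintool and were incubated for 48 or 72 hr prior to CellTiter-Glo ATP luminescence measurement.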
hNpr1 antagonist – blocks ANP-stimulated signaling of human Npr1 receptor; AID 1347048; P16066; HEK293 hNpr1 GloSensor cGMP, ANP-stimulated luminescence; 76,000 compounds, 1.6% hits; Potency, µM (doses to about 46.3 µM), usual class: inhibitors; calls by dose curve; note: nearly all actives have a fitted effect of over 60% in size
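Compound pre-incubated 30 min at room temperature on GloSensor-loaded HEK293 cells stably carrying hNpr1 and the pGS-40F cGMP biosensor. Stimulation uses hNppA at 0.1 nM final; luminescence is taken at baseline and 20 min post-agonist.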
SNCA expr inhib – reduces expression of the alpha-synuclein gene; HEK-293 SNCA-luciferase knock-in, luminescence, 24 h; Potency, µM (highest dose often 57.2 µM), hits mostly inhibitors; 140,000 compounds, 0.17% hits; note: nearly all actives have a fitted effect of over 45% in size
Luciferase inh – blocks purified firefly luciferase enzyme activity; P08659; purified P. pyralis luciferase, luminescence, biochemical; 76,000 compounds, 2.5% hits; Potency, µM (top dose mostly 115 µM), actives largely listed as inhibitors; note: nearly all actives have a fitted effect of over 65% in size
Target sequence (P08659 whole entry, looked up): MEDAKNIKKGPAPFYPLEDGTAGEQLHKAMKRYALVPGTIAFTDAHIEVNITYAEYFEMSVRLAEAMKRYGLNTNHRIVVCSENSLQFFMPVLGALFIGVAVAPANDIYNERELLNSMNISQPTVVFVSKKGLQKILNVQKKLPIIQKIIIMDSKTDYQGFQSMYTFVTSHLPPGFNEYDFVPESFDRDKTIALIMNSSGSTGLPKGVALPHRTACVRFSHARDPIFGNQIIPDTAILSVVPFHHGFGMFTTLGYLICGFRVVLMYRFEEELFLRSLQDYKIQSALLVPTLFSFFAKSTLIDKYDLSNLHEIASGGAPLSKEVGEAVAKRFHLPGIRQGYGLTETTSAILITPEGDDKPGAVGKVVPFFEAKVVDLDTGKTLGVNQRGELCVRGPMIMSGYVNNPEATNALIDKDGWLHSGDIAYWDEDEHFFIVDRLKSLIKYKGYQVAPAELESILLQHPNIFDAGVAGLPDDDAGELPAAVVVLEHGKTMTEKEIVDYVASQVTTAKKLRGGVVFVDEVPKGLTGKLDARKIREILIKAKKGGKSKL
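Biochemical qHTS: compound (6-point titration) added to 10uM D-luciferin plus 10uM ATP in Tris acetate pH 7.5 buffer with Mg, Tween-20 and BSA, then purified enzyme at 10nM; light output imaged.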
Hits are given with their value; i = inactive; ? = inconclusive; nt = not tested or not shown; [ ] = dose if it differs, or a comment. In the library only some 7.4% were active in any assay of this set; here they are far more common. Unless noted, calls come from the whole dose curve; as a rule, active = well fitted curve in the direction sought with a large enough effect; inconclusive = small, poorly fitted or top-dose-only effect, or another doubt; inactive = no such curve, though single readings can be large; an effect the other way counts as inactive or inconclusive.

SMILES	HEK cytotox	HEK293 viab	NIH3T3 tox	hNpr1 antagonist	SNCA expr inhib	Luciferase inh
CC(=O)N1CCC(C(=O)N2CCC(c3nc4ncccc4[nH]3)CC2)CC1	i	i	i	nt	i	nt
Cc1ccc(-c2cn3cc(C(=O)NCCN4CCOCC4)nc3s2)cc1	i	i	i	nt	i	nt
COc1ccc(S(=O)(=O)N2CCC(OCc3noc(C4CCCO4)n3)CC2)cc1 (stereo unspecified)	i	i	i	nt	i	nt
Cc1noc(C)c1-c1cc2c(cc(C)n2CCN(C)C)c(Nc2ccn(C)n2)n1	89µM	i	?	i	i	i
CCc1cc(N2CCC(NCCc3cccc(Cl)c3)CC2)nc(C)n1	?	i	40µM	i	i	i
CCCn1c(C)cnc1CCNC(=O)C1(c2ccc(OC)cc2)CC1	i	?	i	nt	i	nt
Cc1ccccc1C(=O)N1CCc2[nH]nc(C(=O)NCCCc3ccccc3)c2C1	?	i	?	i	i	i
O=C(Nc1ccccc1)NC1CCCN(c2ccc3nnc(C4CC4)n3n2)C1 (stereo unspecified)	i	nt	i	nt	nt	nt
Cc1nc2c(NC(=O)Nc3cccc(C(F)(F)F)c3)cccn2n1	35µM	i	?	i	i	?
COc1cccc(CN2CC[C@H](c3nc4cc(Cl)ccc4o3)C2)c1	?	i	89µM	i	i	?
c1ccc(Nc2cc3c(cn2)CN(Cc2cnc[nH]2)CCN3)cc1	?	i	?	i	i	?
Cn1ncc2c(C(=O)N3CCCC3)cc(-c3ccccc3)nc21	?	i	i	nt	i	nt
O=C(C1CCCCN1Cc1ccc(-c2ccsc2)cc1)N1CCC(Cc2ccccc2)CC1 (stereo unspecified)	?	?	35µM	nt	?	nt
O=C(NCC(F)(F)F)c1ccc2nnc(-c3cncc(Cl)c3)n2c1	i	i	i	nt	i	nt
CCCN(C)c1nccnc1OC1CCN(C(=O)C2CC2)C1 (stereo unspecified)	i	i	?	i	i	40µM
Cn1ncc2c(C(=O)NCCc3ccccc3)cc(-c3ccc(F)cc3)nc21	?	i	?	nt	i	nt
O=C(Cc1cccs1)N1CCOc2ccc(CN3CCc4ccccc4C3)cc2C1	?	?	?	i	i	i
C=CCN1C[C@@H]2C[C@@H](C(=O)NC)N(C(=O)CCc3ccccc3)c3cccc(c32)C1=O	i	i	?	nt	i	nt
Cn1ccc(Nc2nccc3c(=O)cc(-c4cccnc4)oc23)n1	i	i	40µM	i	i	i
COc1ccc(CO[C@H]2COCCN(c3nc4ccccc4s3)C2)cc1	100µM	i	?	i	i	?
COc1ccccc1CC(=O)N1CCCN(CCc2ccccc2)c2ccccc21	40µM	i	?	i	i	i
Cc1ccc(CN2CC[C@H](c3nc4ccc(C(F)(F)F)cc4[nH]3)C2)cc1	39.8µM	?	28.2µM	?	i	i
O=C(c1ccc(Cl)cc1)N1CCN(c2nccc(Nc3ccccc3Cl)n2)CC1	22µM	i	?	nt	?	nt
CC(=O)N1CC2(CCN(Cc3ccc(Cl)cc3)CC2)Cc2ccccc21	?	i	?	nt	i	nt
COc1ncccc1-c1cnc2[nH]cc(CC(=O)Nc3ccccc3)c2c1	?	?	39.8µM	?	i	i
SMILES	HEK cytotox	HEK293 viab	NIH3T3 tox	hNpr1 antagonist	SNCA expr inhib	Luciferase inh
CC(C)Cc1cc(C[C@@H]2C[C@H](NC(=O)c3ccco3)C2(C)C)no1	71µM	i	?	i	i	i
COc1ncccc1-c1cnc2[nH]cc(CC(=O)Nc3cccnc3)c2c1	89.1µM	?	?	?	i	i
COc1cccc(-c2cccc(C(=O)N3CCN([S+](=O)([O-])c4cccs4)CC3)c2)c1	?	i[12.5 µM]	?	nt	i	nt
COc1ccc(NC(=O)O[C@@H]2CO[C@H]3[C@@H]2OC[C@@H]3NC(=O)Nc2cccc(C#N)c2)cc1	i	i	i	i	i	i
Cn1ccc(C(=O)N2CCCC(CCc3ccccc3C(F)(F)F)C2)n1 (stereo unspecified)	32µM	i	?	i	?	i
CC(C)N1C(=O)CO[C@H]2CCN(Cc3cccc(C#N)c3)CC[C@@H]21	?	i	?	i	i	i
CC(C)CCN1CCOc2cc(C(=O)NCCOc3ccccc3)ccc2C1	100µM	i	?	i	i	i
O=C(c1cc(-c2cc(Cl)cc(Cl)c2)c2cccn2n1)N1CCOCC1	?	i	35µM	nt	i	nt
O=C(Cc1ccccc1)NCC1CN(Cc2ccc3[nH]ccc3c2)CC12CN(c1ccccc1)C2 (stereo unspecified)	39.8µM	i	22.4µM	i	i	i
O=C(NCCCN1CCCCC1)C1(CCO)CC12CCOCC2 (stereo unspecified)	i	i	i	nt	i	nt
COc1ccc(F)cc1-c1ccc(C(=O)O)cc1	i	i	i	nt	i	nt
Nc1ncccc1CN1CCCC12CCN(c1ccc(C(F)(F)F)cn1)CC2	?	i	?	i	i	i
CCc1ccc(NC(=O)c2ccc3c(c2)N(CC)C2CCCCN2C3=O)cc1 (stereo unspecified)	25µM	i[12.5 µM]	?	i	?	?
COc1ccc(Nc2cnc3ccc(-c4ccccc4OC)nn23)cc1	79.4µM	i	?	i	i	?
O=C(NCCCc1ccccc1)c1n[nH]c2c1CN(C(=O)c1ccc3c(c1)OCO3)CC2	?	i	35µM	nt	?	nt
CC(c1cccs1)N(C)C(=O)Nc1ccc(Cl)cc1 (stereo unspecified)	?	i	79µM	i	i	45µM
O=C1NCc2ccccc2CC12CCN(Cc1cccc(F)c1)C2 (stereo unspecified)	?	i	i	nt	i	nt
CC1=C[C@@H](CN2CCC[C@H]2CO)[C@H](C(C)C)C[C@H]1Cc1nnc(-c2cncn2C)o1	?	i	100µM	i	i	i
O=C(NC1CCCCC1)C1CCN(C(=O)c2ccc(-c3cncnc3)cc2)CC1	i	i	i	nt	i	nt
COc1cccc(CN2CCCN(S(=O)(=O)c3ccccc3)CCC(=O)NCC2)n1	i	i	i	i	i	i
N#Cc1cccc(NC(=O)N[C@H]2[C@H](O)[C@@H](N3CCC(Cc4ccccc4)CC3)[C@@H]3OC[C@H]2O3)c1	?	i	?	i	i	i
CN(Cc1cc(C[C@H]2CNCC[C@H]2CC(=O)N2CCN(c3ccccc3)CC2)no1)c1ccccc1	?	?	20µM	i	?	i
O=C(Nc1nc2c(s1)CCCC2)C1CC(=O)N(c2n[nH]c3ccccc23)C1 (stereo unspecified)	?	i	i	i	i	i
